Assay outcomes (PubChem)
Cycloheximide cs = counter-screen for Shiga toxin inhibitors: cycloheximide protein synthesis inhibition | cell reporter, cycloheximide protein synthesis inhibition counterscreen | max response, % | 12% of 300,000 active; in the data active = max response mostly above about 13%, no sharp cut-off; inactive = mostly below about 14%; also: read at 38.3 µM for the half of the compounds with a filed dose
RE007 growth inh = less growth of the S. pombe RE007 Vpr strain; S. pombe RE007 Vpr strain, BacTiter-Glo ATP luminescence, 24 h; Potency, µM (doses to about 92.2 µM), hits mostly inhibitors; 0.21% of 360,000 active; AID 651644; active = well fitted falling curve with a large enough effect; inconclusive = small, poorly fitted or top-dose-only effect; inactive = no such curve, though single readings can be large or run the other way; also: nearly all actives have a fitted effect of over 50% in size
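Fission yeast RE007 carrying one integrated HIV-1 vpr copy, seeded at OD 0.01 in PMG+AL medium with 23 nL pinned compound. Grown 24 h at 30 degrees; viability read by BacTiter-Glo luminescence after 5 min.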
Giardia FBPA inh-1 = blocks Giardia fructose-bisphosphate aldolase activity; A8B2U2; purified Giardia FBPA; Potency, µM (highest dose often 59.6 µM), most hits filed as inhibitors; 0.71% of 290,000 active; AID 2451; also: nearly all actives have a fitted effect of over 55% in size
Target sequence (A8B2U2 whole entry, looked up): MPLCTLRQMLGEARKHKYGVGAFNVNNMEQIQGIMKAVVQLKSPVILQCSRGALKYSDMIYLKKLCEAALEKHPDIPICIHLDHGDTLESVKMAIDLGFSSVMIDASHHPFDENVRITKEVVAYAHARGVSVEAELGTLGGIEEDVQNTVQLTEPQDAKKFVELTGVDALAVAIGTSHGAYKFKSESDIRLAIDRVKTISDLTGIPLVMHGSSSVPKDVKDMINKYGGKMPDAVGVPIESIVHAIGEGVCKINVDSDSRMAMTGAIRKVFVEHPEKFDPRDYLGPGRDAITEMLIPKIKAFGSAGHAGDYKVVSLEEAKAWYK
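Giardia FBPA (40 nM reagent) was preincubated 10 min at RT with compound (up to 57.5 uM final), then substrate plus GAPDH/TPI/NAD/arsenate coupling system with diaphorase/resazurin was added; resorufin fluorescence (525/598 nm) was read after 20 min.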
Tb PYK inh = T. brucei pyruvate kinase inhibition | Q57TT1 | TbPYK enzyme, Kinase-Glo Plus ATP luminescence, 45 min | Potency, µM (doses to about 76.8 µM), most hits filed as inhibitors | 0.12% of 410,000 active; also: nearly all actives have a fitted effect of over 50% in size
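TbPYK + substrate in 50 mM TEA pH 7.2, 100 mM KCl, 10 mM MgCl2, 0.05% BSA, 0.01% Tween-20; cpd pinned; ADP 130 uM final; 45 min RT; Kinase-Glo Plus 10 min; luminescence endpoint.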
LmPK inhibitor = inhibitors of Leishmania mexicana pyruvate kinase | 0.37% of 290,000 active | AID 1721 | purified LmPK, Kinase-Glo ATP luminescence, 1 h | Q27686 | Potency, µM (doses to about 57.5 µM), usual class: inhibitors
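In 50 mM imidazole pH 7.2 with 7 mM MgCl2, LmPK (0.1 nM) turned over PEP (0.5 mM) and ADP (0.1 mM) for 1 h at room temperature. Luciferase read-out of ATP.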
Shiga inhibitor = Shiga toxin inhibition; Vero cells, Shiga toxin protein synthesis inhibition reporter; inhibition, % at 38.7 µM; 9.2% of 290,000 active; AID 2315; in the data active = inhibition mostly above about 28%, no sharp cut-off; inactive = mostly below about 43%
Giardia growth = inhibitors of Giardia lamblia growth | 5% of 1,500 active | shares compounds with Giardia FBPA inh-1 | Giardia lamblia trophozoite growth inhibition | Potency, µM (series often up to 57.5 µM), actives largely listed as inhibitors;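 also: trophozoites exposed to compound for 48 h at 37 °C; nearly all actives have a fitted effect of over 70% in size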
Mammalian tox = toxic to mammalian cells in Giardia aldolase counter-screen. mammalian cell viability counter-screen, qHTS. shares compounds with Giardia FBPA inh-1. AID 2786. Potency, µM (highest dose often 57.5 µM), usual class: inhibitors. 4% of 1,500 active;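 also: Chinese hamster ovary cells used as mammalian cytotoxicity surrogate; viability measured as cellular ATP by luminescence; compound exposure lasted 48 h before reading; nearly all actives have a fitted effect of over 60% in size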
Giardia FBPA inh-2 = confirmation of Giardia fructose-bisphosphate aldolase inhibitors; shares compounds with Giardia FBPA inh-1; 5% of 1,500 active; Potency, µM (series often up to 57.5 µM), most hits filed as inhibitors; purified Giardia aldolase enzyme activity, qHTS; AID 2787; also: nearly all actives have a fitted effect of over 45% in size
Rabbit FBPA inh = blocks rabbit muscle aldolase in Giardia aldolase selectivity test; shares compounds with Giardia FBPA inh-1; Rabbit muscle FBPA enzyme inhibition, selectivity counter-screen; Potency, µM (top dose mostly 57.5 µM), usual class: inhibitors; 4% of 1,500 active; AID 2794; also: nearly all actives have a fitted effect of over 60% in size
Target sequence (P00883 whole entry, looked up): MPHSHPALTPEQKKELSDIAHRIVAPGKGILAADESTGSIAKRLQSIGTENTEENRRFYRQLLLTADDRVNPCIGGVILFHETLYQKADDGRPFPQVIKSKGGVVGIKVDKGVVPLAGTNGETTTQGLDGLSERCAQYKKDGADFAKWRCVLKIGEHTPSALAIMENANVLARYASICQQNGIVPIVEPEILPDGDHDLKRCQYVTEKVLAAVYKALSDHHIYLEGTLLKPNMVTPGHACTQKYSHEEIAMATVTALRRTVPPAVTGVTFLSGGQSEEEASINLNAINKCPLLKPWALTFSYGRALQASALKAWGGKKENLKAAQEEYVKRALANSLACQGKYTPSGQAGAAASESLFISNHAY
GAPDH counter = counter-screen for Giardia aldolase inhibitors: GAPDH coupling enzyme; Potency, µM (series often up to 57.5 µM), most hits filed as inhibitors; GAPDH coupling enzyme counterscreen, biochemical, qHTS; AID 2795; shares compounds with Giardia FBPA inh-1; 6% of 1,500 active; also: nearly all actives have a fitted effect of over 55% in size
A number is an active result; n = inactive; u = inconclusive; x = not tested or not shown; [ ] = remark or other dose. Only a selection was taken, and hits are over-represented in it overall. Unless noted, calls follow the shape of the dose curve; as a rule, active = well fitted curve in the direction sought with a large enough effect; inconclusive = small, poorly fitted or top-dose-only effect, or another doubt; inactive = no such curve, though single readings can be large; an effect the other way counts as inactive or inconclusive.

SMILES | Cycloheximide cs | RE007 growth inh | Giardia FBPA inh-1 | Tb PYK inh | LmPK inhibitor | Shiga inhibitor | Giardia growth | Mammalian tox | Giardia FBPA inh-2 | Rabbit FBPA inh | GAPDH counter
Oc1ccccc1CNc1cccc2cccnc12 | 45 | n | 6.3µM | n | n | 62 | n | n | n | n | n
C(=C\c1ccccc1)/C=N/Nc1nncc(-c2ccccc2)n1 | n | x | n | x | n | n | x | x | x | x | x
O=C(Nc1ccc(Cl)cc1C(=O)c1ccccc1)c1ccccc1 | n | n | n | n | n | n | x | x | x | x | x
COc1ccc(OC)c(CNC(=O)c2cc3ccc4cccnc4c3[nH]2)c1 | x | x | x | n | x | x | x | x | x | x | x
Cc1ccc(C(=O)Nc2cc3cc(Cl)ccc3oc2=O)cc1 | x | x | x | n | x | x | x | x | x | x | x
N#C/C(=C(\O)c1cc(Cl)sc1Cl)c1nc2ccccc2[nH]1 | n | n | 25µM | n | n | n | n | n | n | n | u
O=C(Nc1ccc2nc(SCC(=O)N3CCc4ccccc43)sc2c1)c1ccccc1 | x | x | x | n | x | x | x | x | x | x | x
CCN1CCc2nc(N)sc2C1 | n | n | 11µM | u | n | n | n | n | u | u | 28µM
O=C(NCSc1ccncn1)c1ccccc1 | n | n | 16µM | n | n | n | n[10.4 µM] | n | n | n | n
CN(C)S(=O)(=O)c1ccc(C(=O)Nc2nnc(-c3ccco3)o2)cc1 | n | n | 6.3µM | n | n | n | n | n | n | n | n
N#Cc1ccccc1NC(=S)NC(=O)c1cccnc1 | n | n | 14µM | n | n | n | n | n | n | n | n
CCNC(=S)N/N=C(\C)c1ccco1 | n | n | 18µM | n | n | n | n | n | n | n | n
O=C1OCC(CO)(CO)N=C1NNc1cc(Cl)ccc1Cl | n | n | n | n | n | n | x | x | x | x | x
O=C(Nn1cc(C(=O)Nc2ccc(F)cc2F)c2ccccc2c1=O)c1cnccn1 | n | n | 18µM | n | n | n | u | n | n | n | n
O=C(NNC(=O)c1ccccc1)C(=O)N1CCCCC1 | n | n | n | n | n | n | x | x | x | x | x
FC(F)(F)c1cccc(N2CCNCC2)c1 | n | x | n | x | n | n | x | x | x | x | x
C=CCn1cnc2c(sc3nc(C)cc(C)c32)c1=O | n | n | n | n | n | n | x | x | x | x | x
O=C(N/N=C/c1ccncc1)c1nc2ccccc2c(=O)[nH]1 | 17 | n | 11µM | n | n | n | n | n | n | n | n
Nc1ncnc2c1ncn2[C@@H]1O[C@@H](CO)[C@H](O)[C@H]1O | x | x | n | x | x | x | x | x | x | x | x
CN(C)CCCNS(=O)(=O)c1ccc(N2CCN(Cc3ccc4c(c3)OCO4)CC2)c([N+](=O)[O-])c1 | n | n | 14µM | n | n | n | n | n | n | n | n
CCOC(=O)Nc1ccc(OC(=O)Oc2ccc(NC(=O)OCC)cc2)cc1 | x | n | x | n | x | x | x | x | x | x | x
NC(=S)N/N=C/c1ccc2cccc(OCc3ccccc3)c2n1 | n | n | n | n | n | n | x | x | x | x | x
CCNS(=O)(=O)c1ccc(NC(=O)c2ccc(Cn3cc([N+](=O)[O-])cn3)o2)cc1 | n | n | n | n | n | n | x | x | x | x | x
CC(C)(C)c1ccc(C(=O)Nc2cccc3c(=O)[nH][nH]c(=O)c23)cc1 | 56 | n | 20µM | n | n | 55 | u | u | n | n | n
O=c1cc(O)c2sc(Nc3ccc(F)c(Cl)c3)nc2[nH]1 | n | n | 2µM | n | n | n | n[10.4 µM] | n | u | u | u
SMILES | Cycloheximide cs | RE007 growth inh | Giardia FBPA inh-1 | Tb PYK inh | LmPK inhibitor | Shiga inhibitor | Giardia growth | Mammalian tox | Giardia FBPA inh-2 | Rabbit FBPA inh | GAPDH counter
COc1ccc(C(O)C2=CCCC2=O)cc1 (stereo unspecified) | x | x | n | x | x | x | x | x | x | x | x
CC(NC(=O)NNC(N)=S)(C(F)(F)F)C(F)(F)F | n | n | 18µM | n | n | n | n | n | n | n | n
CCc1ccc(Nc2n[n+](-c3ccccc3)c(-c3ccc(N(CC)CC)cc3)s2)cc1 | 35 | n | 25µM | n | n | 51 | n | u | n | n | n
Cc1cc(=O)c(C(=O)O)c(C)n1-c1ccccc1 | x | n | x | n | x | x | x | x | x | x | x
CC1=C(C(=O)Nc2ccccc2)C(c2ccccc2C)n2nc(SCC(=O)c3ccc(C)cc3)nc2N1 (stereo unspecified) | x | x | x | n | x | x | x | x | x | x | x
O=C(NCCSSCCNC(=O)c1ccccc1)c1ccccc1 | x | n | x | n | x | x | x | x | x | x | x
CC(=O)c1cccc(NC(=S)NC(=O)c2cncc(Br)c2)c1 | 20 | n | 13µM | n | n | n | n[10.4 µM] | n | n | n | n
CC(C)OC(=O)CC1C(=O)NCCN1C(=S)NC(=O)c1cccs1 (stereo unspecified) | n | n | 5.6µM | u | n | n | n | n | n | n | n
Cc1cc(C)n2c(=S)[nH]nc2n1 | n | n | 2.2µM | 10µM | n | n | n | n | n | u | n
O=C(N/N=C/c1ccccn1)c1cccc(S(=O)(=O)Nc2ccccc2Cl)c1 | n | n | 16µM | n | n | n | u | n | n | n | u
Cc1cc(C(=O)NN=Cc2ccc(-c3ccc(F)cc3)o2)c(C)o1 | x | n | x | n | x | x | x | x | x | x | x
COc1cc(/C=N/Nc2nc(C)cc(C)n2)cc(OC)c1OC | n | n | 16µM | n | n | n | n | n | n | n | n
Cc1ccc2c(c1)/C(=N/OC(=O)c1ccc(F)cc1)CCS2 | n | n | n | n | n | n | x | x | x | x | x
C/C(=N\Nc1ccc([N+](=O)[O-])cc1)c1ccc(N2CCOCC2)cc1 | n | n | n | n | n | n | x | x | x | x | x
Cc1ccccc1C(=O)c1cccn1CC(=O)NCCCN1CCc2ccccc2C1 | n | n | 16µM | n | n[11.5 µM] | n | u | n | n | n | n
Cc1nc(N)sc1-c1csc(Nc2cccc(C(=O)O)c2)n1 | n | n | 18µM | n | n | n | n | n | u | 32µM | 32µM
CCCC(=O)Nc1sc(-c2ccccc2)c(-c2ccccc2)c1C(=O)O | x | n | x | n | x | x | x | x | x | x | x
O=C(O[C@@H]1OC2COC(=O)c3cc(O)c(O)c(O)c3-c3c(cc(O)c(O)c3O)C(=O)O[C@@H]([C@H]1O)[C@@H]2O)c1cc(O)c(O)c(O)c1 | n | n | u | u | n | n | n | n | u | u | u
